# The supplement of paper PMC7411640
# Where a name gives a salt, the structure may show the parent alone.
# Test system: MDA-MB-468
# Assay: phospho-S6 immunofluorescence (DAPI-normalised), per-plate z-score; higher = higher phospho-S6 signal (less pathway suppression)
# Conditions: co-treatment: GDC0941 450 nM; 24 h
# Experimental: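 GPCR-targeted compound library (MedChemExpress HY-L006) tested on MDA-MB-468 PTEN-null TNBC cells in 384-well plates at 0.1, 1 or 10 uM, combined with vehicle, GDC0941 450 nM or lapatinib 1 uM, for 24 h. Phospho-S6 (S240/244) immunofluorescence normalised to DAPI and expressed as a per-plate z-score; values are the mean of biological triplicates.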
row,Compound,phospho-S6 immunofluorescence (z-score)
1,CN(C)CC[C@@H](c1ccc(Cl)cc1)c1ccccn1 [Dexchlorpheniramine (maleate)] (compound 10 µM),0.61
2,Nc1nc(CC(=O)Nc2ccc(CCNC[C@H](O)c3ccccc3)cc2)cs1 [Mirabegron] (compound 10 µM),0.91
3,CNC[C@H](O)c1ccc(O)c(O)c1 [L-Epinephrine (Bitartrate)] (compound 10 µM),0.93
4,O=c1cc(C(Cl)(Cl)Cl)oc2ccc(Cl)cc12 (compound 10 µM),0.54
5,CCn1c(=O)c2c(nc(/C=C/c3ccc(OC)c(OC)c3)n2C)n(CC)c1=O [Istradefylline] (compound 10 µM),0.2
6,CC[C@H](C)[C@H](NC(=O)[C@H](Cc1ccc(O)cc1)NC(=O)[C@@H]1CCCN1C(=O)[C@@H](NC(=O)[C@@H](N)CCCCN)[C@@H](C)CC)C(=O)N[C@@H](CC(C)C)C(=O)O [Neuromedin N] (compound 10 µM),0.27
7,CN(C)CCOC(c1ccccc1)c1ccccc1 [Diphenhydramine (hydrochloride)] (compound 10 µM),-0.32
8,Nc1nc(N)nc(-c2cc(Cl)ccc2Cl)n1 [Irsogladine] (compound 10 µM),-0.7
9,COc1cc2c(cc1OC)CC(=O)N(CCCN(C)C[C@H]1Cc3cc(OC)c(OC)cc31)CC2 [Ivabradine (hydrochloride)] (compound 10 µM),-0.44
10,CC(C)NCC(O)COc1ccc(CCOCC2CC2)cc1 (configuration not stated) [Betaxolol] (compound 10 µM),0.15
11,CC(=O)OCC(=O)[C@@]1(O)[C@H](C)C[C@H]2[C@@H]3CCC4=CC(=O)C=C[C@]4(C)[C@@]3(F)[C@@H](O)C[C@@]21C [Dexamethasone (acetate)] (compound 10 µM),0.07
12,Cc1nccn1CCC(C(N)=O)(c1ccccc1)c1ccccc1 [Imidafenacin] (compound 10 µM),-0.05
13,COc1cc2c(NC3CCN(C(C)C)CC3)nc(N3CCC(F)(F)CC3)nc2cc1OCCCN1CCCC1 (compound 10 µM),1.81
14,CN(C)CCSSCCNC(=O)C1CCN(C(=O)CSc2ccc(Cl)cc2)CC1 [6H05 (trifluoroacetate)] (compound 10 µM),-1.17
15,CC(=O)Oc1cc(C(C)C)c(OCCN(C)C)cc1C [Moxisylyte (hydrochloride)] (compound 10 µM),0.49
16,Cc1ccc(Sc2ccccc2N2CCNCC2)c(C)c1 [Vortioxetine] (compound 10 µM),-5.05
17,CCCN(CCC)CCc1cccc2c1CC(=O)N2 [Ropinirole (hydrochloride)] (compound 10 µM),0.64
18,CNCCc1ccccn1 [Betahistine (dihydrochloride)] (compound 10 µM),-1.02
19,CN(C)CCCN1c2ccccc2Sc2ccccc21 [Promazine (hydrochloride)] (compound 10 µM),-0.07

row,Compound,phospho-S6 immunofluorescence (z-score)
1,CCc1c(C(=O)NCCc2ccc(N3CCCCC3)cc2)[nH]c2ccc(Cl)cc12 (compound 10 µM),-1.02
2,C[C@@](N)(C(=O)O)c1ccc(C(=O)O)cc1 (compound 10 µM),0.93
3,Cc1nc(C#Cc2cccnc2)cs1 [MTEP (hydrochloride)] (compound 10 µM),-0.31
4,Cc1ccc(C(=O)Nc2ccc(S(=O)(=O)O)c3cc(S(=O)(=O)O)cc(S(=O)(=O)O)c23)cc1NC(=O)c1cccc(NC(=O)Nc2cccc(C(=O)Nc3cc(C(=O)Nc4ccc(S(=O)(=O)O)c5cc(S(=O)(=O)O)cc(S(=O)(=O)O)c45)ccc3C)c2)c1 [Suramin (sodium salt)] (compound 10 µM),0.54
5,CC(C)c1noc(N2CCC(COc3ccc(-c4ccc(S(C)(=O)=O)cc4)nc3)CC2)n1 (compound 10 µM),-2.9
6,Cc1c(-c2ccccc2)oc2c(C(=O)OCCN3CCCCC3)cccc2c1=O [Flavoxate (hydrochloride)] (compound 10 µM),0.25
7,CCC(=O)NC[C@@H]1C[C@H]1c1cccc2c1CCO2 [Tasimelteon] (compound 10 µM),-1.06
8,C#CCOc1ccc2c(c1)c(-c1ccc(C(C)C)cc1)nc(=O)n2C(C)C [Calcium-Sensing Receptor Antagonists I] (compound 10 µM),-3.51
9,Nc1nc(-c2nn(Cc3ccccc3F)c3ncccc23)ncc1C1CC1 (compound 10 µM),1.07
10,CN1CCC(=C2c3ccccc3CCn3c(C=O)cnc32)CC1 [Alcaftadine] (compound 10 µM),-0.88
11,CCOC(=O)N[C@@H]1CC[C@@H]2[C@@H](C1)C[C@H]1C(=O)O[C@H](C)[C@H]1[C@H]2/C=C/c1ccc(-c2cccc(F)c2)cn1 [Vorapaxar] (compound 10 µM),-5.92
12,CC(C)=CCC/C(C)=C/CC/C(C)=C/CSc1ccccc1C(=O)O [Salirasib] (compound 10 µM),0.9
13,CCCCC[C@H](O)/C=C/[C@H]1[C@H](O)CC(=O)[C@@H]1CCCCCCC(=O)O [Prostaglandin E1] (compound 10 µM),-0.04
14,CCCCCCOc1nsnc1C1=CCCN(C)C1 [Xanomeline (oxalate)] (compound 10 µM),-0.72
15,COc1cc2nc(N3CCN(C(=O)c4ccco4)CC3)nc(N)c2cc1OC [Prazosin (hydrochloride)] (compound 10 µM),2.1
16,Clc1ccc2nsnc2c1NC1=NCCN1 [Tizanidine (hydrochloride)] (compound 10 µM),1.42
17,CC1(C)C(=O)N(CCN2CCC(C(=O)c3ccc(F)cc3)CC2)c2ccccc21 (compound 10 µM),-0.29
18,OCCOCCN1CCN(C(c2ccccc2)c2ccccc2)CC1 [Decloxizine (dihydrochloride)] (compound 10 µM),0.55
